Screening data as filed in PubChem.
UDG counter: Primary qHTS assay for inhibitors of Activation Induced Cytidine Deaminase (AID): UDG Counterscreen signal; FRET deamination/UDG coupled assay, UDG read, 4 h; AID 1347430, 2020; Potency, µM (doses to about 115 µM), usual class: inhibitors; hit rate 0.14% among 91,000; further: nearly all actives have a fitted effect of over 65% in size
AID inhibitor: Primary qHTS assay for inhibitors of Activation Induced Cytidine Deaminase (AID): AID signal; AID deamination FRET fluorescence, UDG-coupled, 4 h; hit rate 0.32% among 91,000; Potency, µM (doses to about 115 µM), most hits filed as inhibitors; Single-stranded DNA cytosine deaminase (Homo sapiens), Q9GZX7; further: nearly all actives have a fitted effect of over 25% in size
Target sequence (Q9GZX7 whole entry, looked up): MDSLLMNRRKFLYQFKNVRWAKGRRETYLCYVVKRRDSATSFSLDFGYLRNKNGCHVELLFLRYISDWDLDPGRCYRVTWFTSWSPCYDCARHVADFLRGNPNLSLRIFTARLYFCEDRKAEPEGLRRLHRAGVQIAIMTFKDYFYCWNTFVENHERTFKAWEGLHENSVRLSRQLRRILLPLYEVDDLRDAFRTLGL
Hits are given with their value; 0 = inactive; ? = inconclusive. Compounds with a hit are over-represented: about 0.47% of the library has one in this group of screens. The call rests on the fitted dose curve; in most records, active means well fitted curve in the direction sought with a large enough effect; inconclusive means small, poorly fitted or top-dose-only effect, or another doubt; inactive means no such curve, though single readings can be large; an effect the other way counts as inactive or inconclusive.

SMILES	UDG counter	AID inhibitor
CC(=O)N(C)CCCNC(=O)c1nc2ccccc2c(=O)[nH]1	0	0
CCCCN(CC)CCNC(=O)c1cc2c(-c3ccc(Cl)cc3)nn(C)c2s1	0	89µM
CCN(CC)c1ccc(NC(=O)CCCn2cnc3c2c(=O)n(C)c(=O)n3C)cc1	0	0
COc1cc(C(c2c(C)[nH][nH]c2=O)c2c(C)[nH][nH]c2=O)ccc1OC(=O)c1cccc(C)c1	0	22.4µM
CCc1ccc(Nc2nc(CSc3ccc(Cl)cc3)nc3sc4c(c23)CCC4)cc1	0	0
COc1ccc(CNC(=O)c2nn(C)c3c2CS(=O)(=O)c2ccccc2-3)cc1	0	0
CN(Cc1ccc(C(F)(F)F)cc1)C(=O)C1CCCCC1	0	0
Cc1ccc(C)c(OCCn2c(C3CC(=O)N(Cc4ccc(F)cc4)C3)nc3ccccc32)c1 (stereo unspecified)	79.4µM	28.2µM
Cc1cc2c(C(C)C)c(O)c(O)c(C=O)c2c(O)c1-c1c(C)cc2c(C(C)C)c(O)c(O)c(C=O)c2c1O	0	79µM
Cc1ccc(C(=O)/C=C/c2ccc3oc4ccccc4c3c2)cc1	0	0
CCc1ccc(NC(=O)C2CCCN(S(=O)(=O)c3ccc(F)cc3)C2)cc1 (stereo unspecified)	0	0
O=S1(=O)c2ccccc2N(Cc2ccc(F)cc2)c2ccccc21	0	?
N#C/C(=C/c1cccc(O)c1)c1ccc(C(F)(F)F)cn1	0	0
COC(=O)c1ccc(OC(=O)c2cc(OC)cc(OC)c2)cc1	0	0
COc1ccc(-c2noc(CSc3nnc(C)n3-c3ccc(C)cc3)n2)cc1OC	?	0
CSc1ccc(/C=C/C(=O)Nc2cc(Cl)ccc2C)cc1	0	0
Cc1ccc(CN(Cc2ccco2)C(=O)COc2cccc(C)c2C)o1	0	40µM
CSc1ccc(C2CC(C)=NN2c2nc(-c3ccccc3)cs2)cc1 (stereo unspecified)	0	0
Cc1cc(NC(=O)c2oc3c(c2C)-c2[nH]ncc2CC3)ccc1Br	0	35.5µM
CCn1cc2nc(SCc3cccc(C)c3)n(CCc3ccccc3)c(=O)c2n1	0	35µM
Cc1ccc(C(=O)/C(=C\c2ccc(Cl)c(Cl)c2)c2nc3ccccc3o2)cc1	0	0
COc1ccc(N(C)C(=O)c2cn(C3CCCCC3)c(=O)c3c2c2ccccc2n3C)cc1	?	40µM
Cc1ccc(C)c(N2CCN(CCCNC(=O)c3ccc4nc(N5CCCCC5)sc4c3)CC2)c1	0	39.8µM
CC(C)c1ncncc1C(=O)O	0	0
FC(F)(F)c1ccc(=S)[nH]c1	0	0
SMILES	UDG counter	AID inhibitor
Cn1c(SCC(=O)NCC2CN(Cc3ccccc3)CCO2)nnc1-c1ccc(C(C)(C)C)cc1 (stereo unspecified)	0	0
COc1ccc(-c2nc(C)c(CCNC(=O)c3cccs3)s2)cc1OC	0	0
Cc1nn(C(C)C(=O)NCc2ccco2)c(=O)c2c1sc1ccccc12 (stereo unspecified)	0	0
Cc1ccc2c(c1)-c1c(cnn1CC(=O)N1CCN(c3cc(C)ccc3C)CC1)CO2	0	40µM
Nc1cc(Cl)ccc1OCc1ccccc1	0	0
CC(C)(C)c1ccc(CSc2nc3c(c(=O)[nH]2)CCCC3)cc1	79µM	0
COc1ccc(-c2nc(NC(C)c3ccccc3)c3ccccc3n2)cc1 (stereo unspecified)	0	0
COc1ccc(OC)c(-c2noc(CSc3nnc(-c4ccccc4)n3-c3ccccc3)n2)c1	0	0
CCN1c2ccccc2-n2cccc2C12CCN(C(=O)Nc1ccccc1Br)CC2	0	0
COc1ccccc1S(=O)(=O)Cc1ccc(C(=O)N2CCN(c3cc(Cl)ccc3C)CC2)o1	89.1µM	?
CCN(CC)C(=O)c1sc2c(c1C)c(=O)n(-c1ccc(C)c(C)c1)c(=O)n2Cc1cc(=O)n2ccccc2n1	0	0
CC1=CCCC(C)(C)C1/C=C/C(C)=N\NC(=S)Nc1cccnc1 (stereo unspecified)	0	0
COc1cc2c(=O)c(C(=O)c3ccc(C)c(C)c3)cn(Cc3ccc(F)cc3)c2cc1OC	0	44.7µM
Cc1noc2ncnc(NCCc3ccccc3)c12	0	?
CC(C)(C)c1ccc(-c2nc(SCCOc3ccc(Cl)cc3)n3[nH]c(=O)cc3n2)cc1	0	?
Cc1ccc(C(=O)NC(CC(=O)O)c2cccs2)o1 (stereo unspecified)	0	0
